TIM10 inh – TIM10 yeast growth inhibition; S. cerevisiae TIM10 strain growth, BacTiter-Glo luminescence, 24 h; 1.4% of 330,000 active; inhibition, % at 10 µM;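 active means inhibition of 40% or more at the single tested concentration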;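 further: wild-type TIM10 isogenic control strain grown at permissive 25 °C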
tim10-1 inh – inhibits growth of tim10-1 mutant yeast; S. cerevisiae tim10-1 ts strain growth, BacTiter-Glo, 24 h; inhibition, % at 20 µM; 2.2% of 330,000 active; AID 463190;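 active means inhibition of at least 40%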;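 further: mutant grown at 25 °C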
tim23-1 inh – inhibits growth of tim23-1 mutant yeast | 1.3% of 330,000 active | S. cerevisiae tim23-1 growth, BacTiter-Glo luminescence, 24 h | AID 463212 | inhibition, % at 20 µM;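 active means growth inhibition of the mutant yeast at or above 50%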;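 further: temperature-sensitive mutant grown at 25 °C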
NALP3 yeast inh – inhibitors of NALP3 inflammasome in yeast; Yeast reconstituted NLRP3/ASC/caspase-1, beta-gal luminescence, 24 h; inhibition, % at 10 µM; 0.39% of 330,000 active; AID 2825;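 active means inhibition of 50% or more; inactive means inhibition below 50%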
NALP1 inh – NALP1 inhibition; S. cerevisiae NALP1/ASC/caspase-1 growth, X-gal OD620, 72 h; inhibition, % at 10 µM; 0.61% of 280,000 active; AID 2071; in the data active means inhibition mostly above about 24%, no sharp cut-off; inactive means mostly below about 32%
SKKanGAS inh – SKKanGAS growth inhibition. S. pyogenes SKKanGAS, kanamycin growth, BacTiter-Glo, 6 h. inhibition, % at 7.5 µM. 1.3% of 300,000 active;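 active means mean replicate score, as percent of positive control median, at least 50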;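 further: strain carries kanamycin resistance gene driven by streptokinase promoter and grows in 40 µg/ml kanamycin; loss of luminescence reflects streptokinase promoter inhibition or plain growth inhibition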
tim10-1 confirm – tim10-1 yeast growth inhibition, confirmed; shares compounds with tim10-1 inh; S. cerevisiae tim10-1 ts strain growth, BacTiter-Glo, 24 h; inhibition, % at 20 µM; 56% of 7,400 active; AID 463213;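 active means inhibition of yeast growth at or above a set limit in either of two repeat tests at 20 µM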;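 further: tim10-1 mutant grown at permissive 25 °C to find synthetic lethal compounds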
tim10 confirm – TIM10 yeast growth inhibition, confirmed. shares compounds with TIM10 inh. S. cerevisiae tim10 strain growth, BacTiter-Glo luminescence, 24 h. inhibition, % at 10 µM. 63% of 4,600 active;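 active means inhibition of yeast growth at or above a set limit in either of two replicates at 10 µM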; further: this counterscreen used the strain with wild-type TIM10
A number is an active result; n = inactive; x = no result shown. The list is not random: actives were taken first. Their share in the collection is about 4.9%.

SMILES	TIM10 inh	tim10-1 inh	tim23-1 inh	NALP3 yeast inh	NALP1 inh	SKKanGAS inh	tim10-1 confirm	tim10 confirm
COc1ccc(NC(=O)NN2CCN(C)CC2)cc1OC	n	n	n	n	n	n	x	x
CC(=O)NC1C(c2nc3ccccc3s2)=C(c2ccccc2)C(=O)N1c1ccc(C)cc1 (stereo not given)	51	53	n	n	n	n	51	37
Cc1cc(Cl)ccc1OCC(=O)Nc1cccnc1	n	n	n	n	n	n	x	x
CN1C(=O)/C(=C2\SC(N)=NC2=O)c2ccccc21	n	n	n	n	n	n	x	x
CCN(CC)S(=O)(=O)c1ccc(N2CCCC2)c(NS(=O)(=O)c2ccccc2)c1	n	n	n	n	x	n	x	x
COc1ccc(/C=C/C(=O)Oc2ccc(C)c(C)c2)cc1OC	n	n	n	n	n	n	x	x
COc1ccc2[nH]cc(/C=C/C(=O)c3ccccc3)c2c1	71	61	n	n	n	n	52	74
O=C(NNC(=O)C1CC1c1ccccc1)Nc1ccccc1 (stereo not given)	n	n	n	n	n	n	x	x
Cc1ccc2cccc(NC(=S)NC(=O)c3ccccc3)c2n1	42	43	n	n	n	n	31	43
O=C(COc1ccc(Cl)cc1Cl)NNC(=S)NCc1ccco1	49.7	46.1	n	n	n	n	37.0	39.8
Nc1nn2cc(-c3ccccc3)nc2c2ccccc12	56	56	n	n	n	n	53	49
O=C1NN=C(c2ccccc2)CC1c1ccc(Cl)cc1Cl (stereo not given)	42.1	50.2	n	n	n	n	37.6	57.0
COc1ccccc1/C=C/C(=O)Nc1cccc(S(=O)(=O)NC2=NCCCCC2)c1	n	n	n	n	n	n	x	x
COc1ccccc1NC(CC(=O)c1ccccc1)C(=O)OCC(=O)c1ccc(C)cc1 (stereo not given)	n	n	n	n	n	n	x	x
CCOC(=O)/C=C/C(=O)OCC(=O)Nc1cccc(Br)c1	50.9	47.4	n	n	n	n	32.9	29.0
O=c1c2c(nc(NCCO)n1CC1CCCCC1)-c1ccccc1CC21CCCC1	52	55	n	n	n	87	37	n
Cc1cc(NCCOCCO)n2ncc(-c3ccc(Cl)cc3)c2n1	42	57	n	n	n	n	44	50
CCOc1ccc(N2CC(C(=O)Nc3cc(S(=O)(=O)N4CCCCC4)ccc3C)CC2=O)cc1 (stereo not given)	n	n	n	n	x	x	x	x
CCCN(CCC)CCCNC(=O)c1cc2cc3ccc(Cl)cc3nc2o1	60	58	n	n	n	n	39	41
CCOC(=O)C1CCN(CCCSc2ccccc2)CC1	x	x	x	x	x	n	x	x
CC1CCCCC12NC(=O)N(CC(=O)NCCc1ccc(S(N)(=O)=O)cc1)C2=O (stereo not given)	n	n	n	n	x	x	x	x
O=C(/C=C/c1cccc([N+](=O)[O-])c1)n1cnc2ccccc21	45.1	46.2	n	n	n	n	42.9	38.8
Cc1cc(C)c(S(=O)(=O)/N=C2\C=C(NS(=O)(=O)c3ccccc3)C(=O)c3ccccc32)c(C)c1	n	n	n	n	n	n	x	x
COc1cc2cc(C(=O)N3CCN(Cc4ccc5c(c4)OCO5)CC3)[nH]c2cc1OC	n	n	n	n	n	n	x	x
FC(F)(F)c1cccc(NC(=S)Nc2cccc(NC(=S)Nc3cccc(C(F)(F)F)c3)n2)c1	48.1	52.6	n	n	n	n	33.2	32.1
SMILES	TIM10 inh	tim10-1 inh	tim23-1 inh	NALP3 yeast inh	NALP1 inh	SKKanGAS inh	tim10-1 confirm	tim10 confirm
N#C/C(=C\c1cccc2ccccc12)c1nn(-c2ccccc2)c(N)c1C#N	n	n	n	n	x	n	x	x
Cn1c(-c2ccc(N)cc2)nc2ccccc21	n	n	n	n	n	x	x	x
CCN1CCCC(OC(=O)c2cc(-c3ccccc3Cl)nc3ccccc23)C1 (stereo not given)	49	48	n	n	n	n	33	37
O=C(Nc1cccnc1)c1ccc([N+](=O)[O-])o1	n	n	n	n	n	n	x	x
O=S(=O)(Nc1ccccc1)c1ccc(Oc2ncc(C(F)(F)F)cc2Cl)cc1	49	49	n	n	n	n	46	51
Cc1cnc(C(=O)OCC(=O)N2CC(C)CC(C)C2)cn1 (stereo not given)	n	n	n	n	x	x	x	x
CC(C)(C)c1ccc(CN2N=C(/C=C/c3ccccc3)CCC2=O)cc1	n	n	n	n	n	n	x	x
CCC(C(=O)O/N=C(\N)c1ccc(Cl)cc1)c1ccccc1 (stereo not given)	62.6	74.9	n	n	n	n	62.6	70.5
Cc1ccc2cc3cc(C(=O)NCCCN4CCc5ccccc5C4)oc3nc2c1	64	51	n	n	46	n	35	n
O=C(NNC1=C(C(=O)C(F)(F)F)CCC1)c1ccc(Cl)cc1	41	53	n	n	n	101	n	40
CC(C)c1ccc(N2C(=O)CC(Sc3nc4ccccc4o3)C2=O)cc1 (stereo not given)	53.0	52.5	n	n	n	n	46.3	41.0
CN(C)S(=O)(=O)Oc1cccc(C(=O)Nc2ccc(Cl)c(Cl)c2)c1	49	57	n	n	n	n	44	65
NC(=O)/C=C/C(=O)Nc1ccc(Cl)cc1	55	61	n	n	79	n	61	56
CCCCC(CC)C(=O)Nc1ncc([N+](=O)[O-])s1 (stereo not given)	48.8	60.7	n	n	n	n	62.2	n
CC(C)c1ccc(/C=C(\c2nc3ccccc3[nH]2)S(=O)(=O)c2ccccc2)cc1	45.5	53.5	n	n	n	n	47.3	37.4
COc1cc(C(=O)Nc2ccn(C)n2)ccc1OC(F)F	n	n	n	n	x	x	x	x
CCn1cc(C(=O)NCCc2ccc(OC)c(OC)c2)c(=O)c2cc(S(=O)(=O)N3CCOCC3)ccc21	n	n	n	n	n	n	x	x
CCC(CC)c1nn2c(N)c(/C=C3\C=Nc4ccccc43)c(=O)nc2s1	n	n	n	n	n	n	x	x
CCCCC(=O)NC(=S)Nc1cccc(Cl)c1N1CCCCC1	n	n	n	n	n	n	x	x
Cc1ccc(-c2nnc(Oc3cccc(C)c3)c3ccccc23)cc1	n	n	n	n	n	n	x	x
O=C(C1CC1)N1CCc2cc(S(=O)(=O)NCCC3=CCCCC3)ccc21	41	50	n	n	n	n	34	n
O=C(/C=C/c1cccs1)c1cc(F)ccc1OC(=O)N1CCOCC1	53.9	52.7	n	n	x	n	54.8	n

Screening results from PubChem.
